Source: PubChem BioAssay AID1159580 (chemical genetic matrix, 2015)
Out of some 5,500 compounds screened, about 2,000 (36%) were called active. About 18% were inconclusive and are not listed. Rule as the data show it: active = normalized growth mostly below about 0.91 (no sharp cut-off); inconclusive = no clear call, values can overlap the other calls; inactive = mostly above about 0.92. The list shows a part of the results.

Assay: chemical genetic growth profiling, strain panel (AID 1159580);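 also: tested at 20 µM; growth read once vehicle control cultures reached saturation at 30 °C; 1 = growth at the plate median or of vehicle wells; lower values mean less growth of the strain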
Settings: growth OD
[1] = S. cerevisiae deletion strains, locus YGR078C, strain PAC10, active compounds read low
[2] = S. cerevisiae deletion strains, locus YNL153C, strain GIM3, active compounds read low
[3] = S. cerevisiae deletion strains, locus YAL013W, strain DEP1, active compounds read low
[4] = S. cerevisiae deletion strains, locus YBR229C, strain ROT2, active compounds read low
[5] = S. cerevisiae deletion strains, locus YCL061C, strain MRC1, active compounds read low
[6] = S. cerevisiae deletion strains, locus YDL101C, strain DUN1, active compounds read low
[7] = S. cerevisiae deletion strains, locus YDR150W, strain NUM1, active compounds read low
[8] = S. cerevisiae deletion strains, locus YEL061C, strain CIN8, active compounds read low
[9] = S. cerevisiae deletion strains, locus YHR030C, strain SLT2, active compounds read low
[10] = S. cerevisiae deletion strains, locus YHR087W, strain rtc3, active compounds read low
[11] = S. cerevisiae deletion strains, locus YJR043C, strain POL32, active compounds read low
[12] = S. cerevisiae deletion strains, locus YJR075W, strain HOC1, active compounds read low
[13] = S. cerevisiae deletion strains, locus YKL190W, strain CNB1, active compounds read low
[14] = S. cerevisiae deletion strains, locus YLR039C, strain RIC1, active compounds read low
[15] = S. cerevisiae deletion strains, locus YLR058C, strain SHM2 (second series), active compounds read low
[16] = S. cerevisiae deletion strains, locus YLR085C, strain ARP6, active compounds read low
[17] = S. cerevisiae deletion strains, locus YLR262C, strain YPT6, active compounds read low
[18] = S. cerevisiae deletion strains, locus YML094W, strain GIM5, active compounds read low
[19] = S. cerevisiae deletion strains, locus YMR219W, strain ESC1, active compounds read low
[20] = S. cerevisiae deletion strains, locus YMR263W, strain SAP30, active compounds read low
[21] = S. cerevisiae deletion strains, locus YNL128W, strain TEP1, active compounds read low
[22] = S. cerevisiae deletion strains, locus YNL298W, strain CLA4 (second series), active compounds read low
[23] = S. cerevisiae deletion strains, locus YNL322C, strain KRE1, active compounds read low
[24] = S. cerevisiae deletion strains, locus YNR030W, strain Alg12, active compounds read low
[25] = S. cerevisiae deletion strains, locus YPL055C, strain LGE1, active compounds read low
[26] = S. cerevisiae deletion strains, locus YPL241C, strain CIN2, active compounds read low
[27] = S. cerevisiae deletion strains, locus YPR135W, strain CTF4, active compounds read low
[28] = S. cerevisiae strains, strain wild type, active compounds read low
[29] = S. cerevisiae deletion strains, locus YOL006C, strain TOP1, active compounds read low

Measured: normalized growth

COc1cc([C@@H]2c3cc4c(cc3[C@H](O)C3COC(=O)[C@@H]32)OCO4)cc(OC)c1OC (stereo partly drawn)
inactive: S. cerevisiae deletion strains, locus YAL040C, strain CLN3, active compounds read low 1.06 | S. cerevisiae deletion strains, locus YCL061C, strain MRC1 (second series), active compounds read low 0.999 | S. cerevisiae deletion strains, locus YDR363W, strain ESC2, active compounds read low 1 | S. cerevisiae deletion strains, locus YER002W, strain NOP16, active compounds read low 1.02 | [1] 1.02 | [2] 1.04 | S. cerevisiae deletion strains, locus YNL175C, strain NOP13, active compounds read low 1.02 | S. cerevisiae deletion strains, locus YNL197C, strain WHI3, active compounds read low 1 | S. cerevisiae deletion strains, locus YNL224C, strain SQS1, active compounds read low 1 | S. cerevisiae deletion strains, locus YOR083W, strain WHI5 (second series), active compounds read low 1

C/C(=N/O)c1ccn(S(=O)(=O)c2ccc(Cl)cc2)c1
inactive: [3] 0.998 | [4] 1.02 | [5] 1.05 | [6] 1.03 | S. cerevisiae deletion strains, locus YDL134C, strain PPH21, active compounds read low 1 | [7] 0.891 | [8] 0.983 | [1] 1.01 | [9] 1.02 | [10] 0.992 | [11] 1.05 | [12] 1.02 | [13] 0.995 | [14] 1.04 | [15] 0.978 | [16] 0.99 | [17] 1.04 | [18] 1.02 | [19] 0.996 | [20] 0.998 | [21] 1 | [2] 1.05 | [22] 1.02 | [23] 0.983 | [24] 1 | [25] 0.989 | [26] 1 | [27] 1.06 | [28] 1.01

CC(=N/O)/C(C)=C/c1ccc(Cl)cc1
active: [3] 0.8 | [4] 0.822 | [6] 0.835 | [8] 0.648 | [1] 0.752 | S. cerevisiae deletion strains, locus YGR229C, strain SMI1, active compounds read low 0.898 | [9] 0.165 | [10] 0.785 | [11] 0.824 | [12] 0.521 | [14] 0.327 | [15] 0.848 | [16] 0.164 | [17] 0.311 | [18] 0.712 | [19] 0.855 | [20] 0.837 | [2] 0.852 | [22] 0.441 | [23] 0.885 | [24] 0.555 | [29] 0.305 | [25] 0.56 | [26] 0.502 | [27] 0.231
inactive: [7] 0.847

O=C(O)C1=C(CSc2nnnn2CS(=O)(=O)O)CS[C@@H]2C(NC(=O)[C@H](O)c3ccccc3)C(=O)N12 (stereo partly drawn)
inactive: S. cerevisiae deletion strains, locus YAL021C, strain ccr4, active compounds read low 0.955 | S. cerevisiae deletion strains, locus YAL026C, strain drs2, active compounds read low 0.965 | S. cerevisiae deletion strains, locus YAL030W, strain snc1, active compounds read low 0.993 | S. cerevisiae deletion strains, locus YBL061C, strain skt5, active compounds read low 0.989 | S. cerevisiae deletion strains, locus YBR009C, strain hhf1, active compounds read low 0.993 | S. cerevisiae deletion strains, locus YBR023C, strain chs3, active compounds read low 0.988 | S. cerevisiae deletion strains, locus YBR171W, strain sec66, active compounds read low 0.978 | S. cerevisiae deletion strains, locus YBR231C, strain swc5, active compounds read low 0.987 | S. cerevisiae deletion strains, locus YBR279W, strain paf1, active compounds read low 0.99 | S. cerevisiae deletion strains, locus YCL011C, strain gbp2, active compounds read low 0.963 | S. cerevisiae deletion strains, locus YCL016C, strain dcc1, active compounds read low 0.987 | [5] 0.971 | S. cerevisiae deletion strains, locus YCL069W, strain vba3, active compounds read low 0.978 | S. cerevisiae deletion strains, locus YCR088W, strain abp1, active compounds read low 0.968 | S. cerevisiae deletion strains, locus YDL005C, strain med2, active compounds read low 0.98 | S. cerevisiae deletion strains, locus YDL040C, strain nat1, active compounds read low 0.989 | S. cerevisiae deletion strains, locus YDR001C, strain nth1, active compounds read low 0.978 | S. cerevisiae deletion strains, locus YDR069C, strain doa4, active compounds read low 0.982 | S. cerevisiae deletion strains, locus YDR137W, strain rgp1, active compounds read low 0.928 | S. cerevisiae deletion strains, locus YDR159W, strain sac3, active compounds read low 0.966 | S. cerevisiae deletion strains, locus YDR195W, strain ref2 0.971 | S. cerevisiae deletion strains, locus YDR297W, strain sur2, active compounds read low 0.985 | S. cerevisiae deletion strains, locus YDR334W, strain swr1, active compounds read low 0.95 | S. cerevisiae deletion strains, locus YDR335W, strain msn5, active compounds read low 0.963 | S. cerevisiae deletion strains, locus YDR392W, strain spt3, active compounds read low 0.956 | S. cerevisiae deletion strains, locus YEL003W, strain gim4, active compounds read low 0.969 | S. cerevisiae deletion strains, locus YEL037C, strain rad23, active compounds read low 0.963 | S. cerevisiae deletion strains, locus YEL061C, strain CIN8 (second series), active compounds read low 0.972 | S. cerevisiae deletion strains, locus YER015W, strain faa2, active compounds read low 0.986 | S. cerevisiae deletion strains, locus YER016W, strain bim1, active compounds read low 0.978 | S. cerevisiae deletion strains, locus YER111C, strain swi4, active compounds read low 0.981 | S. cerevisiae deletion strains, locus YER155C, strain BEM2 (second series), active compounds read low 0.989 | S. cerevisiae deletion strains, locus YFR010W, strain ubp6, active compounds read low 0.964 | S. cerevisiae deletion strains, locus YGL167C, strain pmr1, active compounds read low 0.987 | S. cerevisiae deletion strains, locus YGL173C, strain kem1, active compounds read low 0.983 | S. cerevisiae deletion strains, locus YGL227W, strain vid30, active compounds read low 0.994 | S. cerevisiae deletion strains, locus YGL240W, strain doc1, active compounds read low 1.01 | S. cerevisiae deletion strains, locus YGL253W, strain hxk2, active compounds read low 0.991 | S. cerevisiae deletion strains, locus YHR013C, strain ard1, active compounds read low 0.963 | S. cerevisiae deletion strains, locus YHR027C, strain rpn1, active compounds read low 0.975 | [9] 1 | S. cerevisiae deletion strains, locus YHR079C, strain IRE1, active compounds read low 1.03 | S. cerevisiae deletion strains, locus YHR142W, strain chs7, active compounds read low 0.948 | S. cerevisiae deletion strains, locus YJL092W, strain hpr5, active compounds read low 0.97 | S. cerevisiae deletion strains, locus YJL095W, strain BCK1 (second series), active compounds read low 0.994 | S. cerevisiae deletion strains, locus YJL095W, strain BCK1, active compounds read low 1.01 | S. cerevisiae deletion strains, locus YJL115W, strain asf1, active compounds read low 0.968 | S. cerevisiae deletion strains, locus YJL129C, strain trk1, active compounds read low 0.961 | S. cerevisiae deletion strains, locus YJL154C, strain vps35, active compounds read low 0.989 | S. cerevisiae deletion strains, locus YJL164C, strain tpk1, active compounds read low 0.982 | S. cerevisiae deletion strains, locus YJL166W, strain qcr8, active compounds read low 0.99 | S. cerevisiae deletion strains, locus YJL187C, strain SWE1, active compounds read low 0.991 | S. cerevisiae deletion strains, locus YJR066W, strain TOR1, active compounds read low 0.945 | S. cerevisiae deletion strains, locus YKL160W, strain elf1, active compounds read low 0.974 | S. cerevisiae deletion strains, locus YKR026C, strain gcn3, active compounds read low 0.972 | S. cerevisiae deletion strains, locus YKR091W, strain srl3, active compounds read low 0.989 | S. cerevisiae deletion strains, locus YLL001W, strain dnm1, active compounds read low 0.965 | S. cerevisiae deletion strains, locus YLL026W, active compounds read low 0.991 | S. cerevisiae deletion strains, locus YLL041C, strain sdh2, active compounds read low 0.982 | S. cerevisiae deletion strains, locus YLR027C, strain aat2, active compounds read low 0.984 | S. cerevisiae deletion strains, locus YLR113W, strain HOG1, active compounds read low 1.04 | S. cerevisiae deletion strains, locus YLR221C, strain rsa3, active compounds read low 0.975 | S. cerevisiae deletion strains, locus YLR258W, strain gsy2, active compounds read low 0.995 | S. cerevisiae deletion strains, locus YLR262C, strain YPT6 (second series), active compounds read low 0.98 | S. cerevisiae deletion strains, locus YLR320W, strain mms22, active compounds read low 0.995 | S. cerevisiae deletion strains, locus YLR342W, strain FKS1, active compounds read low 0.982 | S. cerevisiae deletion strains, locus YLR357W, strain rsc2, active compounds read low 1 | S. cerevisiae deletion strains, locus YLR370C, strain arc18, active compounds read low 0.971 | S. cerevisiae deletion strains, locus YLR384C, strain iki3, active compounds read low 0.987 | S. cerevisiae deletion strains, locus YML120C, strain ndi1, active compounds read low 0.958 | S. cerevisiae deletion strains, locus YMR058W, strain fet3, active compounds read low 0.97 | S. cerevisiae deletion strains, locus YMR125W, strain sto1, active compounds read low 0.993 | S. cerevisiae deletion strains, locus YMR129W, active compounds read low 0.975 | S. cerevisiae deletion strains, locus YMR205C, strain PFK2, active compounds read low 1.01 | S. cerevisiae deletion strains, locus YMR231W, strain pep5, active compounds read low 0.984 | S. cerevisiae deletion strains, locus YNL071W, strain lat1, active compounds read low 0.992 | S. cerevisiae deletion strains, locus YNL183C, strain NPR1, active compounds read low 0.952 | S. cerevisiae deletion strains, locus YNL209W, strain ssb2, active compounds read low 0.982 | S. cerevisiae deletion strains, locus YNL248C, strain rpa49, active compounds read low 0.947 | S. cerevisiae deletion strains, locus YNL322C, strain KRE1 (second series), active compounds read low 0.977 | S. cerevisiae deletion strains, locus YNR049C, strain mso1, active compounds read low 0.983 | S. cerevisiae deletion strains, locus YOR001W, strain rrp6, active compounds read low 0.942 | S. cerevisiae deletion strains, locus YOR070C, strain gyp1, active compounds read low 0.993 | S. cerevisiae deletion strains, locus YOR080W, strain dia2, active compounds read low 0.981 | S. cerevisiae deletion strains, locus YOR083W, strain WHI5, active compounds read low 0.972 | S. cerevisiae deletion strains, locus YOR106W, strain vam3, active compounds read low 0.971 | S. cerevisiae deletion strains, locus YOR231W, strain MKK1, active compounds read low 1.01 | S. cerevisiae deletion strains, locus YOR265W, strain rbl2, active compounds read low 0.991 | S. cerevisiae deletion strains, locus YOR270C, strain vph1, active compounds read low 0.964 | S. cerevisiae deletion strains, locus YOR290C, strain snf2, active compounds read low 0.979 | S. cerevisiae deletion strains, locus YPL051W, strain arl3, active compounds read low 0.998 | S. cerevisiae deletion strains, locus YPL078C, strain atp4, active compounds read low 0.966 | S. cerevisiae deletion strains, locus YPL106C, strain sse1, active compounds read low 0.961 | S. cerevisiae deletion strains, locus YPL240C, strain hsp82, active compounds read low 0.971 | S. cerevisiae deletion strains, locus YPL256C, strain CLN2, active compounds read low 1.04

Cc1c(C)c(C)c(S(=O)(=O)Nc2ccccc2N)c(C)c1C
inactive: [3] 1.01 | [4] 0.993 | [6] 1.04 | [7] 1.02 | [8] 0.959 | [1] 1.01 | [9] 1.01 | [10] 0.989 | [11] 1.03 | [12] 1.01 | [13] 0.994 | [14] 0.988 | [15] 0.975 | [16] 0.988 | [17] 0.981 | [18] 1 | [19] 0.999 | [20] 1.01 | [21] 0.978 | [2] 1.04 | [22] 0.982 | [23] 0.996 | [24] 0.966 | [29] 1.02 | [25] 0.991 | [26] 0.974 | [27] 1.06 | [28] 0.975
